Measured values as given in PubChem BioAssay (NCATS).
Records with an inconclusive call do not appear. Calls of active or inactive are those of the source. The call rests on the fitted dose curve; in most records, active means well fitted curve in the direction sought with a large enough effect; inconclusive means small, poorly fitted or top-dose-only effect, or another doubt; inactive means no such curve, though single readings can be large; an effect the other way counts as inactive or inconclusive. Square brackets hold non-standard residues; d marks the D form. Peptide text beside a SMILES is read from it. * marks the point of attachment. ξ: configuration not given here. Hexanoyl = CCCCCC(=O)*; ξL = CC(C)CC(N)C(=O)O

Assay: Vero-766 cells viability qHTS against the NCATS CANVASS Library: Counterscreen for Zika virus inhibition assay (AID 1347394); further: nearly all actives have a fitted effect of over 60% in size; further: potency means the concentration at half of the fitted maximal effect
Conditions: Vero 766 viability, CellTiter-Glo luminescence, 72 h; series mostly up to 46.1 µM; activity change, negative = cytotoxic: at the top concentration
Procedure, shortened: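 Counterscreen for toxicity: Vero 766 cells exposed 72 h to an 11-point compound series, viability by CellTiter-Glo.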
On the % scale 0 is the no-effect control and ±100 the full control effect.

| Compound | activity change, negative = cytotoxic | Potency |
| --- | --- | --- |
| CC(=O)N[C@H](C)c1nc(/C=C/C=C/C(=O)CC2CC(=O)CC[C@]2(C)O)cs1 (stereo partly specified) | -18.9% (inactive) | – |
| CN1C(=O)C(=O)N2C(=C[C@]3(c4c[nH]c5ccccc45)c4ccccc4N[C@H]23)C1=O | -9.97% (inactive) | – |
| CN1CC[C@]23c4ccccc4N[C@H]1[C@]21CCN(C)[C@H]3Nc2ccccc21 | -0.117% (inactive) | – |
| C/C=C1/C2=CCCN3C(=O)O[C@H]([C@H]1O)[C@H]23 | 8.09% (inactive) | – |
| O=C1CC(c2ccc(O)cc2)Oc2ccccc21 (stereo unspecified) | -1.5% (inactive) | – |
| COC1C(C)OC(OCC23C[C@@H]4[C@H](C)CC[C@H]4C4(C=O)CC2C=C(C(C)C)C34C(=O)O)[C@@H](O)[C@H]1O (stereo partly specified) | -21.5% (inactive) | – |
| CN1CC[C@@]2([C@@]34CCN(C)[C@@H]3Nc3ccccc34)c3ccccc3N[C@@H]12 | -16.9% (inactive) | – |
| COc1ccc(-c2oc3cc(OC)cc(OC)c3c(=O)c2O)cc1 | -2.27% (inactive) | – |
| CC[C@@H](C)[C@H]1NC(=O)C(CC(C)C)NC(=O)[C@@H](CC(C)C)NC(=O)[C@H](Cc2c[nH]c3ccccc23)NC(=O)CNC(=O)[C@@H](CC(N)=O)NC1=O (stereo partly drawn) (cyclo(GW[dL][ξL][dI][dN])) | -7.1% (inactive) | – |
| Cc1cc(O)cc2c1C(=O)c1c(O)cc(O)cc1C2=O | -3.81% (inactive) | – |
| C=C(C)C(=O)O[C@H]1C[C@@]2(C)OC(=CC2=O)/C(C)=C\[C@H]2OC(=O)C(=C)[C@H]12 | – | 13.2 µM (active) |
| C=C[C@]1(C)CC[C@@H]([C@H](C)C(=O)CC=C(C)C)O1 | -24.6% (inactive) | – |
| CC[C@@H]1C[C@@]2(CC)OC(=O)[C@@]3(CC)[C@H](CC)[C@@H]1[C@@H]23 | 2.57% (inactive) | – |
| [C-]#[N+][C@@]12C(=O)[C@@H]3[C@@H](O[C@@]4(C(=O)N(C)c5cccc1c54)C3(C)C)C(=O)[C@@]2(C)C=C | -6.16% (inactive) | – |
| C[C@@]12CCC[C@@](C)(C(=O)OP(=O)(O)OC[C@H]3O[C@@H](n4cnc5c(N)ncnc54)[C@H](O)[C@@H]3O)[C@H]1C[C@@H](O)[C@@]13C[C@@H](CC[C@@H]21)[C@](C)(O)C3 | 5.41% (inactive) | – |
| C[C@@]12CCC[C@@](C)(C(=O)O)[C@H]1CC[C@@]13C[C@@H](CC[C@H]12)[C@](C)(O)C3 | -4.38% (inactive) | – |
| O=C1OC(CCO)c2cccc(O)c21 (stereo unspecified) | 9.44% (inactive) | – |
| C=C1C[C@]23C=CC(=O)[C@@](C)(CCCC(C)C(=O)N[C@@H](CO)C(=O)O)[C@@H]2C[C@@H]1CC3 (stereo partly specified) | 3.55% (inactive) | – |

| Compound | activity change, negative = cytotoxic | Potency |
| --- | --- | --- |
| COc1cc2ccc(=O)oc2c(O)c1O[C@@H]1O[C@H](CO)[C@@H](O)[C@H](O)[C@H]1O | -11.6% [at 27.5 µM] (inactive) | – |
| C/C(=C\[C@@H](C)CC/C=C/CC/C=C/C(=O)O)[C@@H](O)[C@H](C)C(=O)CCCC1CC(=O)NC(=O)C1 | -1.5% (inactive) | – |
| CO[C@@H](C[C@@H](C)[C@@H](O)/C=C/C=C/CNC(=O)C(C)(C)[C@H](O)\C(C)=C/C=C\C=C\Cc1cnco1)[C@]1(O)[C@@H](C)C(=O)N(C)[C@@]12COC2=O | 7.52% (inactive) | – |
| O=C1CC(c2ccc(O)cc2)Oc2cc(O)cc(O)c21 (stereo unspecified) | -25.1% (inactive) | – |
| O=C1CC(c2ccc(O)cc2)Oc2cc(O)ccc21 (stereo unspecified) | -13.3% (inactive) | – |
| CN1CC[C@@]23c4ccccc4N[C@@H]1[C@@]21CCN(C)[C@@H]3Nc2ccccc21 | -22.1% (inactive) | – |
| C[C@@]12CCC[C@@](C)(C(=O)O)[C@H]1C[C@@H](O)[C@@]13C[C@@H](CC[C@@H]21)[C@](C)(O)C3 | -9.37% (inactive) | – |
| O=Cc1ccc2n1C[C@]1(OC2)O[C@H](CO)[C@@H](O)[C@@H]1O | -15.1% (inactive) | – |
| C=C[C@@]1(C)CC[C@@H]([C@H](C)C(C)=O)O1 | -2.57% (inactive) | – |
| C/C=C(/CO)C(=O)O[C@@H]1[C@H](O)[C@@H](C(=O)OC)O[C@@H]2C[C@H]3OC(n4cnc5c(N)ncnc54)[C@H](OC)[C@H]3O[C@@]12O (stereo partly specified) | -10.6% (inactive) | – |
| C/C=C/[C@H]1[C@H]2C(=O)c3c(O)c(C)c(O)c(C)c3[C@]1(C(=O)O)C(=O)C=C2C | -6.3% (inactive) | – |
| C=C1CCC2C(C)(C(=O)O)CCC(CC/C(C)=C/C(=O)NC(CCC(N)=O)C(=O)O)[C@@]2(C)C1 (stereo partly specified) | 7.26% (inactive) | – |
| C=C1[C@@]2(C)CC3C4(C)CCC(O)C(C)(C)C4CCC3(C)[C@]1(C(=O)OC)C(=O)C(C)(O)C2=O (stereo partly specified) | -6.17% (inactive) | – |
| CC(C)=CCC[C@]1(C)[C@H]2CC(=O)[C@@]3(CO3)[C@@H]1C2 | -4.9% (inactive) | – |
| CCCCCC(=O)N[C@@H](CC(C)C)C(=O)N[C@H](C=O)CCC(=O)O (Hexanoyl-Leu-Glu-aldehyde) | 12.9% (inactive) | – |
| COc1ccc([C@@H]2c3cc4c(cc3C(=O)C(C)C2C)OCO4)cc1OC (stereo partly specified) | 1.31% (inactive) | – |
| CC1(C)CC[C@]2(CO)CC[C@]3(C)C(=CCC4[C@@]5(C)CC[C@H](O)C(C)(C)C5CC[C@]43C)C2C1 (stereo partly specified) | -21.2% (inactive) | – |

Assay: qHTS for inhibitors of Wild type Zika virus screened against the NCATS CANVASS Library (AID 1347396);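 further: ATP luminescence of surviving cells so rescue from viral cell killing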
Conditions: Vero cells, Zika virus CPE, CellTiter-Glo, 72 h; series mostly up to 45.9 µM; activity change, negative = antiviral: at the top concentration
Procedure, shortened: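 Vero 766 cells, 1000/well, o/n attach; cpds pin-transferred (11-pt qHTS); WT Zika added; 72 h, 37C, 5% CO2; CellTiter Glo lumi. Uninfected + vehicle = 100% inhibition.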

| Compound | activity change, negative = antiviral |
| --- | --- |
| CC(=O)N[C@H](C)c1nc(/C=C/C=C/C(=O)CC2CC(=O)CC[C@]2(C)O)cs1 (stereo partly specified) | 0.681% (inactive) |
